Assay results from the supplement of paper PMC10338343.
± gives the standard deviation. Whole data set: some 8,200 sequences, median “pre-steady-state target cleavage rate” near 0.024, cut for the highest 2% near 1.3. This excerpt belongs to a sample that is enriched for the highest values.

Test system: MIWI (PIWIL1) piRISC loaded with L1MC piRNA (30 nt)
Assay: pre-steady-state target cleavage rate (min^-1); MIWI and MILI are mouse PIWI proteins and EfPiwi is from a freshwater sponge; tags in brackets are library labels; higher = faster piRNA-guided slicing of the target
Conditions: guide: L1MC piRNA 5'p-UAACUAAAUACUAUGCAAGCUGUAGGUCCU
Procedure, shortened: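 For Cleave-'n-Seq, a transcribed, DNA-blocked target RNA library […] met 1 nM active affinity-purified piRISC with one synthetic guide at 33 °C for 0–8 or 0–960 min in HEPES–potassium acetate buffer, with or without 500 nM GTSF1 partner protein. Uncleaved targets were sequenced and normalised to depth and weakly complementary targets, with three trials pooled and k3 capped at 0.0001 min^-1. A burst-and-steady-state fit supplied the pre-steady-state cleavage rate.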

[1] = auxiliary factor: none (no GTSF1)
[2] = auxiliary factor: 500 nM mouse GTSF1
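Also: 1 nM active piRISC with 0.1 nM target library at 33 °C single turnover.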

Row | Sequence | pre-steady-state target cleavage rate [1] | pre-steady-state target cleavage rate [2]
1 | UCCUGGAUGUGCUUGCAUAGUAUUUAUGUUA | 0.0215 ± 0.0052 | 0.202 ± 0.026
2 | UCCACCUACUGCUUGCAUAGUAUUUAGAUA | 0.0104 ± 0.0021 | 0.253 ± 0.043
3 | AGGACCACAGCUUGCAUAGUAUUUAGUUA | 0.0967 ± 0.019 | 1.29 ± 0.066
4 | UCCUCGUACAGCUUGGAUAGUAUUUAGUUA | 0.0636 ± 0.011 | 1.22 ± 0.062
5 | UCCUGCUACAGCUUGCAUAGUAUUUAGUA | 0.00464 ± 0.0019 | 0.422 ± 0.071
6 | UCGAACUACAGCUUGCAUAGUAUUUAGUUA | 0.0698 ± 0.011 | 1.39 ± 0.049
7 | UCCUGGAUGUCGAACGUAUCUAAUUAGUAA | < 0.0001 | –
8 | UCCACCUACAGCUCUGCAUAGUAUUUAGUUA | 0.0214 ± 0.0048 | 0.862 ± 0.063
9 | UGGACCUACAGCCUGCAUAGUAUUUAGUUA | 0.0741 ± 0.013 | 1.34 ± 0.048
10 | UCGACUUACAGCUUGCAUAGUAUUUAGUUA | 0.0755 ± 0.013 | 1.56 ± 0.045
11 | UCCUCCUACAGCUUGCAUAGUAAAAAGUUA | – | 0.231 ± 0.023
12 | UCGAGCUACAGCUUGCAUAGUAUUUAGUAA | 0.0348 ± 0.0066 | 1.08 ± 0.082
13 | UCCACCUACAGCUUCCAUAGUAUUUACAAA | – | 0.0165 ± 0.008
14 | UCCUCCUACAGCUUGCAUAGUACUUUAGUUA | 0.00867 ± 0.0017 | 0.588 ± 0.024
15 | UCCUGGAACAGCUAGCAUAGAAUUUAGUUA | 0.0115 ± 0.0043 | 0.209 ± 0.02
16 | UCCUGCUACAGCUUGCAUGGUAUUUAGUUA | 0.0413 ± 0.0095 | 1.2 ± 0.1
17 | AGGACCUACAGCUUGCAUUGUAUAUAGUUA | 0.0219 ± 0.0046 | 0.395 ± 0.031
18 | UCCUCCUUCAGCUUGGAUAGUAUUUAGUUA | 0.0358 ± 0.0057 | 1.19 ± 0.041
19 | UGCACCUACAGCUUGCAUAGUAUUUAGUUA | 0.0865 ± 0.017 | 1.22 ± 0.11
20 | UGGACCUACUGCUUGCUUAGUAUUUAGUUA | 0.0402 ± 0.0083 | 1.4 ± 0.081

Row | Sequence | pre-steady-state target cleavage rate [1] | pre-steady-state target cleavage rate [2]
21 | UCGACCUACAGCUUGCCUAGUAUUUAGUUA | 0.0457 ± 0.0085 | 1.14 ± 0.046
22 | AGGACUACAGCUUGCAUAGUAUUUAGUUA | 0.0945 ± 0.016 | 1.24 ± 0.066
23 | UCCUGGUACAGCUAGGAUAGUAUUUAGUUA | 0.00486 ± 0.002 | 0.611 ± 0.084
24 | UCCUGGAUGUGCUUGCUUAGUAUUUAGUAA | 0.0104 ± 0.0033 | 0.0383 ± 0.008
25 | UCCACCAACUGCUUGCAUAGUAUUUAGUUA | 0.0532 ± 0.0097 | 0.828 ± 0.036
26 | UGCGACCUACAGCUUGCAUAGUAUUUAGUUA | 0.0975 ± 0.02 | 1.41 ± 0.057
27 | AGGACCUACAGCAUGCAUAGUAUUUAGAAA | 0.00715 ± 0.0031 | 0.577 ± 0.059
28 | UCCUGCUACAGCUUGCAUUGUUUUUAGUUA | 0.00988 ± 0.0021 | 0.0845 ± 0.0095
29 | UCCACCUAGCAGCUUGCAUAGUAUUUAGUUA | 0.0454 ± 0.0087 | 0.833 ± 0.057
30 | UCCUGGUACAGCUUGCAUAGUAUUAUCAAA [g7:g24:cont:t1A] | – | 0.124 ± 0.024
31 | UCCUGGAUGUCGAAGGAUAGUAUUUUGUUA | < 0.0001 | –
32 | UCGACCUACAGCUCUGCAUAGUAUUUAGUUA | 0.0476 ± 0.0099 | 1.32 ± 0.067
33 | UGGACCUAAGCUUGCAUAGUAUUUAGUUA | 0.0446 ± 0.012 | 1.27 ± 0.083
34 | UCCACCUUGUGCUUGCAUAGUAUUUACAAA | – | 0.0809 ± 0.013
35 | UCCUCCUACAGCUUGGUUAGUAUUUAGUAA | 0.00502 ± 0.0015 | 0.523 ± 0.043
36 | UCCUGGAUCAGCUUGCAAACUAUUUAGUUA | 0.00677 ± 0.003 | 0.0815 ± 0.0098
37 | AGGACGUAGAGCUUGCAUAGUAUUUAGUUA | 0.047 ± 0.0083 | 1.17 ± 0.072
38 | UCCUGGAACAGCUUGCAAUGUAUUUAGUAA | 0.00598 ± 0.003 | 0.146 ± 0.018
39 | UGGUCCUACAGCUUGCAUAGUAUUUUGUUA | 0.0592 ± 0.011 | 0.679 ± 0.03
40 | AGGGCCUACAGCUUGCAUAGUAUUUAGUUA | 0.106 ± 0.023 | 1.39 ± 0.061

Row | Sequence | pre-steady-state target cleavage rate [1] | pre-steady-state target cleavage rate [2]
41 | UCCUGGAUGAGCUAGCAUAGUAUUUAGUUA | 0.0107 ± 0.0036 | 0.617 ± 0.05
42 | UCCACCUACAGCUUGGAUAGUAUUUAGAUA | 0.0137 ± 0.0027 | 0.319 ± 0.042
43 | UGGACCAACAGCUUGCAUAGUAUUUAGUUA | 0.0769 ± 0.013 | 1.35 ± 0.047
44 | UCCUCCUACAGCUUGCAUGGUAUUUAGUUA | 0.0582 ± 0.011 | 1.66 ± 0.078
45 | AGGACCUAGCAGCUUGCAUAGUAUUUAGUUA | 0.0735 ± 0.015 | 1.21 ± 0.073
46 | UCCUGGAUGUGCUAGCAUAGUAUAUAGUUA | – | 0.0106 ± 0.0042
47 | UCCUCCUACAGCUCUGCAUAGUAUUUAGUUA | 0.0182 ± 0.0041 | 1.03 ± 0.044
48 | UCCUGGUUCAGCUUGCAUAGUUUUUAGUUA | 0.0386 ± 0.0094 | 0.242 ± 0.031
49 | UCCUCCUACAGCUUGCAUUGUAUUAAGUUA | 0.00813 ± 0.0024 | 0.309 ± 0.026
50 | UGCAGCUACAGCUUGCAUAGUAUUUAGUUA | 0.0733 ± 0.013 | 1.21 ± 0.081
51 | UCCUCGCUACAGCUUGCAUAGUAUUUAGUUA | 0.0517 ± 0.0088 | 0.831 ± 0.05
52 | UGGACCUACAGGUUGCAUAGUAAUUAGUUA | 0.0177 ± 0.0042 | 0.731 ± 0.055
53 | UCGACCUACAGCUUGCAUAGUAUUAUGUAA | – | 0.228 ± 0.057
54 | UCCUGGAUCCAGCUUGCAUAGUAUUUAGUUA | 0.0546 ± 0.016 | 1.31 ± 0.081
55 | UCCUCGAUCAGCUUGCAUAGUAUUUAGUAA | 0.04 ± 0.0086 | 1.06 ± 0.048
56 | UCGACCUACAGCUUGCAUAGUAGUUUAGUUA | 0.0134 ± 0.0039 | 0.574 ± 0.031
57 | AGGAGCAACAGCUUGCAUAGUAUUUAGUUA | 0.0907 ± 0.016 | 1.67 ± 0.069
58 | UCCUGAUACAGCUUGCAUAGUAUUUAGUUA | 0.0816 ± 0.017 | 1.15 ± 0.046
59 | UCGAGCUUCAGCUUGCAUAGUAUUUAGUUA | 0.0555 ± 0.0099 | 1.12 ± 0.046
60 | UGGAGCCUACAGCUUGCAUAGUAUUUAGUUA | 0.0757 ± 0.013 | 1.41 ± 0.1
